Test results published in ChEMBL document CHEMBL4888484, “Replenishing the malaria drug discovery pipeline: Screening and hit evaluation of the MMV Hit Generation Library 1 (HGL1) against asexual blood stage Plasmodium falciparum ,using a nano luciferase reporter read-out” (2022).
In all, about 4,800 compounds went through this assay and about 420 (8.8%) showed an effect of 50% or more. Shown is part of a subset that was picked to be rich in strong results.

Each compound was assayed on Plasmodium falciparum (assay: Confirmatory screen in NF54 nanoGlo assay, in single point, at 2uM, 72h). Settings: timepoint 72 hour.
Format: functional, Erythrocyte

| SMILES | % Inhibition [%] |
| --- | --- |
| CCC(=O)N1CCN(c2cc(Nc3ccc(C)cc3)nc(C)n2)CC1 | -1 |
| CC(=O)Nc1cc(NC(=O)c2cccc[n+]2[O-])c(F)cc1F | -2 |
| CCCc1ccc(Cl)c(S(=O)(=O)Nc2nnc(C3CC3)o2)c1 | 2 |
| Cc1nc(COc2nc(C(C)(C)C)no2)cs1 | -10 |
| CC(C)CC(=O)N=c1nc(S)ss1 | -4 |
| C=CCCCNc1ccc(C(N)=O)c(F)c1 | -1 |
| CCOC(=O)C1CCC(CN(Cc2ccc(OC)cc2)S(=O)(=O)c2cc(C(=O)Nc3ccc(OCC)cc3)ccc2F)CC1 (configuration not stated) | 50 |
| CC1=NN(c2ccccc2)C(O)C1C(c1ccccc1O)C1C(C)=NN(c2ccccc2)C1O (configuration not stated) | -7 |
| c1cncc(CN2CCN(C3CCCCCC3)CC2)c1 | 3 |
| O=C(NCc1ccncc1)c1cc(C(=O)C2CCCCC2)c[nH]1 | -7 |
| CC1=C(C(=O)Nc2cccc(Cl)c2)[C@H](c2csnn2)NC(=O)N1 | -20 |
| Cn1c(-c2ccc(Br)cc2)c[n+](CC(=O)c2ccc(Br)cc2)c1N | -8 |
| C[C@@H]1NC(=O)N(C2CCCN(Cc3cccc(C(F)(F)F)c3)C2=O)C1=O (some centres not stated) | -11 |
| O=C1CCc2[nH]c(=O)n(C3CCCCC3)c(=O)c21 | 4 |
| Cc1cc(C)n(-c2c(C)[nH]c3ccccc23)n1 | -7 |
| Cn1ccc(NC(=O)C(=O)c2ccc(-c3ccccc3)cc2)n1 | 1 |
| CC(=O)c1cccc(NC(=O)Cn2c(=O)n(CCc3ccccc3)c(=O)c3ccccc32)c1 | 7 |
| Cc1ccc(C2=NC3(CCCC3)NC2=O)cc1 | 3 |
| COc1ccc(-c2c(-c3cccc(OC)c3)[nH]c3c2c(=O)[nH]c(=O)n3C)cc1 | 74 |
| CCOc1ccc(-n2c(CN3CCN(C(=O)c4ccco4)CC3)nc3ccccc3c2=O)cc1 | 3 |
| CC[n+]1ccc(-c2ncc(-c3ccc(C(C)(C)C)cc3)o2)cc1 | 63 |
| CCCN(CCC)C(=O)CCC(=O)N[C@]1(C(F)(F)F)CCc2ccccc21 | 15 |
| CCOC(=O)N1CCN(C(=O)C2c3ccccc3C(=O)N(C3CCCCC3)C2c2ccc(OC)cc2)CC1 (configuration not stated) | -4 |
| CCc1ccc(CNC(=O)C2(N3CCOCC3)CCC2)s1 | -5 |
| Cc1nc(-c2ccc(NCc3cc4ccccc4o3)nc2)[nH]c(=O)c1C | -10 |

| SMILES | % Inhibition [%] |
| --- | --- |
| COc1cc(NC(=O)c2cccc3c(Br)cccc23)ccc1NC(=O)c1ccccc1Cl | 0 |
| CCOC1CC(NC2CC(c3ccc(F)cc3)C2)C12CCC2 (configuration not stated) | 67 |
| CC[C@@H](CO)NCc1cccc(OC)c1OCC(=O)NC(C)(C)C | -8 |
| CCOC(=O)CNc1ccc(F)c(Cl)c1 | -6 |
| Cn1cccc1C(=O)N1CCCN(S(C)(=O)=O)[C@H]2CCC[C@H]2C(=O)NCC1 | 0 |
| Cc1nc2c(Oc3ccccc3)cccc2c2c1CCN2c1ccc(OC(F)(F)F)cc1 | -17 |
| CC(C)n1nccc1N1C(=O)N[C@@H](CC(F)(F)F)C1=O | 0 |
| O=C(Nc1nncs1)NC(C1CC1)C1CC1 | 0 |
| COc1ccc(CC(=O)N(c2ccccc2)c2ccccc2)cc1 | 21 |
| COc1ncccc1C(=O)NC[C@H](C)S(N)(=O)=O | 4 |
| COc1ccc(CCNC(=O)c2cc3c(=O)[nH]c(C)cn3n2)cc1OC | 67 |
| Fc1ccc(Nc2nc3c(s2)CCCC3)cc1 | -17 |
| COc1ccc(CNc2nc(-c3nnc(-c4ccccc4)o3)nc3ccccc23)cc1 | 55 |
| CCOC(=O)Oc1c(OC)cc(C(=O)Nc2ccc3c(c2)sc(=O)n3C)cc1OC | 6 |
| O=C(N[C@@H]1CN(Cc2ccccn2)CCC[C@H]1O)c1ccc(OCc2ccccc2)cc1 | 30 |
| COc1ccc(CN(Cc2ccncc2)CC2CCN(C3CCN(C)CC3)CC2)c(F)c1 | 85 |
| Cc1nsc(N[C@@H]2C=C[C@H](CO)C2)n1 | -3 |
| CCN(CCO)S(=O)(=O)c1ccc2c(c1)CCO2 | -7 |
| Cc1cc(C)cc(-c2cc3nc(C)cc(N4CCC(C(=O)NCc5cccc(F)c5)CC4)n3n2)c1 | 79 |
| O=C(Nc1ccccc1)c1cccc(CN2CCN3CCOC[C@@H]3C2)c1 | -5 |
| Cc1cc(N(C)CCC2CC2)nc([C@H](C)N(C)CCC2CC2)n1 | 52 |
| CC(Oc1ccc2c(c1)C(c1ccccc1)N(Cc1ccccc1F)CC2)C(=O)NC1CC1 (configuration not stated) | 56 |
| C=CCOC(=S)NC(=O)Cc1ccccc1Cl | 7 |
| CCOC(=O)c1cc(F)cc(S(=O)(=O)Nc2ccnc3ncnn23)c1 | 34 |
| CCc1nnc2ccc(S(=O)(=O)Nc3ccc(Cl)cc3)cn12 | 8 |

| SMILES | % Inhibition [%] |
| --- | --- |
| CC(CNc1ccccn1)N1CCOCC1C (configuration not stated) | -5 |
| O=C(NCC1CCCCC1)c1cn[nH]c1-c1ccccc1 | -4 |
| CCc1nc2cc(-c3noc(Cc4ccc(Cl)cc4)n3)ccc2o1 | -5 |
| CN(C)CCCNCc1ccc(Cl)cc1Cl | -3 |
| CN(Cc1cccnc1)c1ccc(S(=O)(=O)C(F)F)cc1 | -5 |
| Cc1cc(C)n(NC(=O)CCn2nc(C(F)(F)F)c(Br)c2C2CC2)c(=O)c1 | 3 |
| Cc1cccc2c(-c3cc(N)nc(N)n3)c[nH]c12 | 85 |
| Cn1c(=O)c2c(ncn2CC(=O)N(Cc2ccccc2)C2CC2)n(C)c1=O | -4 |
| CCOc1cc(C)ccc1S(=O)(=O)NC(C)C | -3 |
| CCOc1cc(Cl)ccc1C(=O)NC1CCN(C[C@H]2CCOC2)CC1 | 1 |
| COc1ccc(-n2c(C)nn(Cc3ccccc3)c2=O)cc1 | -11 |
| COc1ccc(N(C(=O)c2ccccc2)C2CC(C)N(C(=O)c3ccccc3)c3cc(OC)c(OC)cc32)cc1OC (configuration not stated) | -1 |
| CCn1cc(C#N)c(=O)c2cc(F)c(N3CCN(Cc4ccccc4)CC3)cc21 | 69 |
| COc1ccc(-c2c(C(F)(F)F)n[nH]c2-c2ccc(OCc3ccccc3F)cc2O)cc1 | 90 |
| CCO[C@H]1C[C@H](NC(=O)Nc2ccc(F)c(C3CC3)c2)C1 | 2 |
| Cc1cc2nc(C)c(=O)n(Cc3ccc(C(=O)NCCN4CCCC[C@@H]4C)cc3)c2cc1C | 17 |
| CC(C)(C)c1nc(Cn2c3c(sc2=O)CCCC3)no1 | 1 |
| O=S(=O)(N[C@H](c1nccs1)C1CC1)c1c(F)cccc1Cl | 0 |
| CC(C)(C)c1nc(CNc2ccc(S(=O)(=O)CCO)cc2)no1 | -9 |
| Cc1cc(CS(=O)(=O)NCCOc2ccc(Cl)cc2)on1 | 2 |
| Cc1cccn(Cc2nnnn2C2CC2)c1=O | 3 |
| Cc1ccc(C(=O)Nc2ccc(N3CCN(CCC#N)CC3)cc2C(=O)O)cc1 | -12 |
| Cc1ccc([C@@H]2C=C(C(=O)O)Nc3c(C(N)=O)nnn32)cc1 | -14 |
| CC(C)C1(CNC(=O)C(=O)c2cc(S(N)(=O)=O)cn2C)CC1 | -3 |
| COc1cc(Cl)c(C)cc1NC(=O)c1nc2cc(C)c(C)cc2n(C)c1=O | -3 |

| SMILES | % Inhibition [%] |
| --- | --- |
| CNC(=O)COc1c(Cl)ccc(Cl)c1Br | 0 |
| CCCNC(=O)C[C@H](C)CC(=O)NCCc1ccc(OC)c(OC)c1 | 4 |
| CN(C)/C=C/c1cc(C#N)c(C#N)cc1Br | -4 |
| NC(=O)c1cccc(NC(=O)CC2=CCCCC2)n1 | -11 |
| c1ccc(-c2cn[nH]c2N2CCNCC2)cc1 | -7 |
| O=C(Nc1ccccc1Cl)N1CCC(N2CCc3sccc3C2)CC1 | 37 |
| COc1ccc(-n2nnnc2[C@@H](NCCc2c[nH]c3ccccc23)C(C)C)cc1 | -1 |
| C[C@@H](C1CC1)N(C1CC1)S(=O)(=O)c1ccc(F)cc1F | -2 |
| O=C(Cc1c[nH]c2ccccc12)N[C@H]1CCS(=O)(=O)C1 | -4 |
| Cn1cc(C(C(=O)O[C@@H]2C[C@@H]3CC[C@@]2(C)C3(C)C)c2cn(C)c3ccccc23)c2ccccc21 | 0 |
| CS(=O)(=O)N1CC[C@H](CC(=O)N2CCN(c3ccc(F)cc3)CC2)C1 | -14 |
| COc1ccc2c(c1)CCN2S(=O)(=O)c1ccc2c(c1)OCCO2 | -4 |
| O=C(CCn1nc(-c2ccc3c(c2)OCO3)ccc1=O)NC1CCCCC1 | -10 |
| CCc1ccc(NC(=O)[C@H](C)N2CCC(NS(=O)(=O)c3cccs3)CC2)cc1 | 70 |
| CC[C@H](O)CN1CCC(Nc2ncnc3cc(Cl)ccc23)CC1 | 42 |
| CCCCN1C(=O)[C@H]2[C@H]([C@H](O)c3ccc(Cl)cc3)N[C@@]3(C(=O)Nc4ccccc43)[C@H]2C1=O | 25 |
| CCC[N+]1(CC#C[C@@](O)(c2ccccc2)C2(C)CCCC2)CCCCC1 | 46 |
| Cc1cccc(-n2c(-c3sc(Nc4ccccc4)nc3-c3ccccc3)nc3ccccc3c2=O)c1 | 6 |
| CC(C)N(CCCNC(=O)c1cnn2c3c(cnc12)CCCCCC3)Cc1ccccc1 | 0 |
| CCN(CCN(C)C)C(=O)c1cccc(-c2ccc3nccc(N)c3c2)c1 | 70 |
| CC1([C@@](O)(C#CC[N+]2(C)CCCCC2)c2ccccc2)CCCC1 | 50 |
| COc1ccc(CNC(=O)Nc2ccc3c(c2)N(C(=O)c2ccccc2)CCC3)cc1OC | 25 |
